# Laboratory results: PubChem BioAssay AID1987 (The Scripps Research Institute Molecular Screening Center, 2009)
# Hit rate of the full screen: of about 320,000 compounds, about 560 (0.17%) were called active.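 Rule for the calls: active = inhibition above the campaign's mean inhibition across all tested compounds plus 3 SD (cut at about 9.5% in these data); inactive = the rest.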 This excerpt belongs to a sample that is enriched for actives.
# Target: Serine/threonine-protein phosphatase 5 (Homo sapiens) (UniProt P53041)
# Sequence (P53041 whole entry, looked up): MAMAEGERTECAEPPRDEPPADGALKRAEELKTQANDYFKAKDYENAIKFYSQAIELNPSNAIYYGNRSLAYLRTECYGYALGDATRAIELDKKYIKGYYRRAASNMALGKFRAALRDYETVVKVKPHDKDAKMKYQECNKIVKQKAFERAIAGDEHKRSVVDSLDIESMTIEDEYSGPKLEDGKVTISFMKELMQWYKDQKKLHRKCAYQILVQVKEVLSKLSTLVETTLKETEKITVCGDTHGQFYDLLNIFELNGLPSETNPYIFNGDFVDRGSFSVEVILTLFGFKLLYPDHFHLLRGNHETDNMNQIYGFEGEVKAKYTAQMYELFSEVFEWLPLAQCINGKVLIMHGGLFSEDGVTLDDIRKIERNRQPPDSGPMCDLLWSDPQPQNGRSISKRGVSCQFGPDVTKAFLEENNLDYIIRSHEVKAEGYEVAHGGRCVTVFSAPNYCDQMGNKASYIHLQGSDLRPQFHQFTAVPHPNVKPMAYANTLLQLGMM
# Assay: PP5 phosphatase inhibitors, primary screen, biochemical, fluorescence (AID 1987);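 note: 0% = DMSO only and 100% = 100 µM cantharidin control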
# Details: purified PP5c, OMFP substrate fluorescence; at 6.7 µM; active compounds read high
row,Structure (SMILES),inhibition
1,O=C(O)c1ccccc1NC(=O)C1C2CCC(O2)C1C(=O)O (stereo not given),41.3% (active)
2,CC(c1ccccc1)(c1ccccc1)c1ccncc1,-0.19% (inactive)
3,C[N+]12CN3CN(CN(C3)C1)C2,-1.24% (inactive)
4,CCOP(=O)(OCC)C(NC(=O)NC)C(N)=O (stereo not given),-0.58% (inactive)
5,Cc1cc(C)cc(NC(=S)NC2CC3CCCC(C2)N3Cc2cccs2)c1 (stereo not given),4.69% (inactive)
